A selection: hits, their analogues and other compounds. The true share with any hit is near 12%.
L3MBTL1 inh – qHTS Assay for the Inhibitors of L3MBTL1. AlphaScreen L3MBTL1–H3K9me1 peptide binding. Potency, µM (titrated, usually from 57.1 µM), without a hit: at the top dose activity, negative = inhibition, usual class: inhibitors. actives 0.66% (n = 230,000); also: % is scaled to controls: 0 for no effect and ±100 for the full control effect; nearly all actives have a fitted effect of over 60% in size
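L3MBTL1 50 nM + b-AHA-H3(1-15)K9me1 75 nM, 30 min RT; compound added, 30 min RT; streptavidin donor/Ni-chelate acceptor beads 10 ug/mL each final, 30 min RT dark; AlphaScreen read.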
JMJD2A Tudor inh – qHTS Assay for Inhibitors of JMJD2A-Tudor Domain | Lysine-specific demethylase 4A (Homo sapiens), O75164 | AlphaScreen JMJD2A-Tudor / H3K4me3 peptide binding | Potency, µM (highest dose often 114 µM), for inactives: at the highest dose activity change, negative = inhibition, actives largely listed as inhibitors | actives 4.4% (n = 390,000); also: % is scaled to controls: 0 for no effect and ±100 for the full control effect; nearly all actives have a fitted effect of over 50% in size
HP1b binding inh – HTS for Inhibitors of HP1-beta Chromodomain Interactions with Methylated Histone Tails. Chromobox protein homolog 1 (Homo sapiens), P83916. AlphaScreen HP1-beta / biotin-H3K9me3 peptide binding. Potency, µM (doses to about 114 µM), for the others: top-dose activity change, negative = inhibition, usual class: inhibitors. actives 0.56% (n = 390,000). AID 540317, 2011; also: nearly all actives have a fitted effect of over 70% in size
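Compound inhibition of the preformed complex between 50 nM HP1-beta and 50 nM biotinylated H3K9me3 peptide was read by AlphaScreen. Buffer was PBS pH 7.4 with 0.01% Tween-20. Incubations ran 30 min at room temperature, with 10 ug/mL donor/acceptor beads.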
BAZ2B inh – qHTS Assay for Inhibitors of BAZ2B. Bromodomain adjacent to zinc finger domain protein 2B (Homo sapiens), Q9UIF8. AlphaScreen BAZ2B-H3K14Ac peptide displacement. Potency, µM (doses to about 114 µM), for inactives: top-dose activity change, negative = inhibition, actives largely listed as inhibitors. actives 4.4% (n = 360,000). AID 504333, 2011; also: % is scaled to controls: 0 for no effect and ±100 for the full control effect; nearly all actives have a fitted effect of over 60% in size
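Compounds, titrated to a top concentration of 110 uM, were incubated 30 min at room temperature with preformed BAZ2B/acetyl-K14 H3 peptide complex (50 nM each). Proximity signal was measured by AlphaScreen after 20 min with beads.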
Sfp PPTase inh – qHTS Assay for Inhibitors of Bacillus subtilis Sfp phosphopantetheinyl transferase (PPTase); 4'-phosphopantetheinyl transferase ffp (Bacillus subtilis), Q9F4F7; Biochemical Sfp PPTase activity, qHTS; Potency, µM, inactives show largest response in the series, negative = inhibition, most hits filed as inhibitors; actives 3.5% (n = 310,000); AID 1490, 2009;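 also: the enzyme is Sfp with the accession as filed and its product quenches rhodamine fluorescence; 0% = enzyme reaction without inhibitor and -100% = no enzyme wells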
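After 15 min at room temperature with compound, 15 nM Sfp received 5 uM rhodamine-CoA plus 12.5 uM BHQ-2-ybbR (50 mM Hepes pH 7.6, 10 mM MgCl2). Rate came from the fluorescence difference over 30 min, ex 525/em 598 nm.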
G9a block – qHTS Assay for Inhibitors of Histone Lysine Methyltransferase G9a. actives 8.8% (n = 350,000). G9a H3K9 monomethylation, AlphaScreen, 2 h. Potency, µM (highest dose often 102 µM), without a hit: top-dose activity, negative = inhibition, usual class: inhibitors. Histone-lysine N-methyltransferase EHMT2 (Homo sapiens), Q96KQ7; also: % is scaled to controls: 0 for no effect and ±100 for the full control effect; nearly all actives have a fitted effect of over 75% in size
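G9a (20 nM) was preincubated 15 min with compound, then reacted 2 h at room temperature with 500 nM biotin-H3K9 peptide and 20 µM SAM. Monomethyl-H3K9 detected by AlphaScreen using anti-H3K9me1 antibody.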
The depositor's hits bear a star; [ ] = remark or other dose. Calls follow the shape of the dose curve; as a rule, active = well fitted curve in the direction sought with a large enough effect; inconclusive = small, poorly fitted or top-dose-only effect, or another doubt; inactive = no such curve, though single readings can be large; an effect the other way counts as inactive or inconclusive. Potency is read from the fitted curve at half-maximal effect.

`NC(=O)CC[C@@H]1NC(=O)[C@H](Cc2ccc(O)cc2)NC(=O)c2cc([N+](=O)[O-])cc(F)c2OCC[C@@H](C(N)=O)NC1=O` gave L3MBTL1 inh 3%, JMJD2A Tudor inh -25%, HP1b binding inh 6%, BAZ2B inh -11%, Sfp PPTase inh 6% and G9a block inconclusive.
Screening COc1ccc(NC(=O)Cn2c(=O)oc3cc(S(=O)(=O)NC4CCCC4)ccc32)cc1OC returned JMJD2A Tudor inh -5%, HP1b binding inh 18%, BAZ2B inh 2% and G9a block -3%[59 µM].
For COCCN1CCn2c(nc3cc([N+](=O)[O-])ccc32)C1 the results were JMJD2A Tudor inh -3%[11.4 µM], HP1b binding inh 60%, BAZ2B inh -24%, Sfp PPTase inh 16% and G9a block 35µM*.
COC(=O)c1cnc(NNS(=O)(=O)c2ccc(Cl)cc2)nc1C(F)(F)F was read as L3MBTL1 inh -1%, JMJD2A Tudor inh -6%, HP1b binding inh -14%, BAZ2B inh -5%, Sfp PPTase inh -2% and G9a block 35µM*.
`CCC(Sc1ncc(S(=O)(=O)c2ccc(Cl)cc2)c(=O)[nH]1)C(=O)Nc1ccc(OC)cc1` (stereo unspecified) gave JMJD2A Tudor inh -23%, HP1b binding inh -7%, BAZ2B inh -1% and G9a block -2%[59 µM].
CCOc1ccc2nc(NCCNC(=O)C(C)C)c(C)cc2c1 was read as L3MBTL1 inh -12%, JMJD2A Tudor inh 2%, HP1b binding inh 54%, BAZ2B inh 4%, Sfp PPTase inh 13% and G9a block -13%[59 µM].
Screening Cc1cc(O)c2c(C)c(CC(=O)NCc3ccccc3Cl)c(=O)oc2c1 returned JMJD2A Tudor inh -8%, HP1b binding inh 41%, BAZ2B inh -9% and G9a block 0%[59 µM].
CCOC(=O)c1ccc(NC(=O)CSc2nc3ccccc3c(=O)n2CCNC(C)=O)cc1 was read as JMJD2A Tudor inh -19%, HP1b binding inh 29%, BAZ2B inh 0% and G9a block 0%[59 µM].
Screening Cc1ccc(NC(=S)C2=C(O)c3sccc3N(C)S2(=O)=O)cc1 returned JMJD2A Tudor inh -26%, HP1b binding inh 6%, BAZ2B inh -39%, Sfp PPTase inh -28% and G9a block 18µM*.
Screening COc1ccc(/C=C/C2=CC(C)(C)NC(=S)N2)cc1 returned JMJD2A Tudor inh -8%[57.1 µM], HP1b binding inh 14%, BAZ2B inh -14%, Sfp PPTase inh 6% and G9a block 8.9µM*.
For COc1ccccc1CNC(=O)CN1C(=O)COc2ccc(S(=O)(=O)N3CCC(C)CC3)cc21 the results were JMJD2A Tudor inh -21%, HP1b binding inh 26%, BAZ2B inh -15% and G9a block -2%[59 µM].
Screening C=CCn1cc(/C=C/c2cc[n+](C)cc2)c2ccccc21 returned L3MBTL1 inh 2%, JMJD2A Tudor inh -12%, HP1b binding inh -5%, BAZ2B inh 50µM*, Sfp PPTase inh -11% and G9a block 50µM*.
CC(Oc1ccc(Br)cc1)C(=O)Nc1nc(-c2ccccn2)cs1 (stereo unspecified) was read as JMJD2A Tudor inh 79µM*, HP1b binding inh -16%, BAZ2B inh 56µM*, Sfp PPTase inh 40µM* and G9a block 20µM*.
`c1ccc(C2=NNC(c3ccccn3)=NN2)nc1` gave JMJD2A Tudor inh 7.1µM*, HP1b binding inh 49%, BAZ2B inh 2.8µM*, Sfp PPTase inh 13µM* and G9a block 32µM*.

Screens: PubChem, National Center for Advancing Translational Sciences (NCATS)
